Screening results deposited in PubChem by National Center for Advancing Translational Sciences (NCATS).
Pf Dd2 inh – blocks in vitro growth of P. falciparum Dd2. P. falciparum Dd2 growth, SYBR Green, 72 h. Potency, µM (highest dose often 28.9 µM), inactives show top-dose activity, negative = inhibition, actives largely listed as inhibitors. 120,000 compounds, 4.3% hits; active = well fitted inhibition curve with a large enough effect;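 also: plate controls were DMSO vehicle for no effect and reference drug for full effect; nearly all actives have a fitted effect of over 65% in size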
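Readout: SYBR Green fluorescence, 485 nm excitation, 535 nm emission, after ~16 h lysis at 37C. Before that, Dd2-infected red cells (2.5% hematocrit) grew 72 h with compound, 29 uM top final concentration.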
Numbers without * were called inactive; i = inactive; [ ] = dose if it differs, or a comment. The entries come from a sample that favours hits as a whole. Potency is read from the fitted curve at half-maximal effect.

SMILES | Pf Dd2 inh
O=C(NC1C[C@H]2CC[C@@H](C1)N2C(=O)c1cccs1)c1ccncc1 (stereo partly specified) | -3%
CCOc1ccc(C2NC(=O)N(CC(=O)N(CC)CC)C3=C2C(=O)OC3)cc1 (stereo unspecified) | 3%
CC(=O)Nc1ccc(CN2CCN3C(=O)N(Cc4ccccc4)C[C@H]3C2)cc1 | i
O=[N+]([O-])c1cccc(-c2noc([C@@H]3Cc4nc[nH]c4CN3Cc3ccc(F)cc3)n2)c1 | 10µM*
O=C(CCN1CCCCO1)N1CCOC(CC2CCCCC2)C1 (stereo unspecified) | -22%
O=C(Cn1cncn1)N1CCC(C2CCN(Cc3cccc(F)c3F)CC2)C1 (stereo unspecified) | -16%
CN(C)CCNC(=O)c1cnc2c(c1)N(Cc1ccccc1)CCC2 | i
CC(C)c1ccc(CC(=O)N2CCCc3ncc(C(=O)Nc4cccc(Cl)c4)cc32)cc1 | 13µM*
COc1ccc(-c2cc(C(=O)N3CCC(c4nc(CCOCC5CC5)no4)C3)[nH]n2)cc1 (stereo unspecified) | -14%
CCOc1ccc(NC(=O)c2c(C)oc3nc(C)nc(N4CCCC4)c23)cc1 | i
CCc1cccc(-n2c(=O)c3cccnc3n2CC(=O)Nc2ccc(F)c(C)c2)c1 | 1.3µM*
Cc1cc(C)n(Cc2ccc(C(=O)NCC(=O)N3CCCCCNC(=O)CC3c3ccccc3)o2)n1 (stereo unspecified) | -19%
COc1cc(CNCc2cnn(C)c2C)ccc1OCC(O)CN1CCSCC1 (stereo unspecified) | -12%
CNC(=O)N1C[C@@H](CN(C)C)[C@H](NC(=O)C2(c3ccc(OC)cc3)CC2)C1 | i
CN1CCC(Oc2ncccc2C(=O)O)CC1 | 33%
Cc1ccc2c(CN3CCN(c4ccc(Cl)cc4)CC3)cc(=O)oc2c1 | -9%
Cc1ccccc1Cn1cc(-c2ccncc2)cc1C(=O)N1CCCC(C)C1 (stereo unspecified) | 10µM*
COc1ccccc1CC(=O)N1CCCc2ncc(C(=O)N3CCCC[C@@H]3c3ccccc3)cc21 | 11µM*
COCCNC(=O)c1nc(-c2ccccc2OC)c2cnccn12 | -8%[44.1 µM]
COc1ccc(-n2nc(C3CCCN(C(=O)c4ccccc4)C3)[nH]c2=O)cc1 (stereo unspecified) | 11µM*
Cc1cc(S(=O)(=O)NCC(c2ccc(N(C)C)cc2)N2CCOCC2)ccc1F (stereo unspecified) | -27%
COc1ccccc1N1CCN(CC[C@H]2CN(C(=O)N3CCOCC3)CC[C@H]2CC(=O)O)CC1 | i
CN(C)C[C@@H]1CN(C2CCOCC2)C[C@H]1NC(=O)c1ccnn1C | 4%
O=C(Nc1ccc(Br)cc1F)c1cc(S(=O)(=O)NC2CCCCC2)ccc1F | -15%
COCCN1CC(CO)C2(CCN(Cc3ccc(F)c(F)c3)CC2)C1 (stereo unspecified) | -20%
SMILES | Pf Dd2 inh
CC(C)OCCCNC(=O)CCC1CCN(C(=O)c2ccccc2)CC1 | 1%
CSc1cccc(N2C(=O)[C@@H]3C[C@@H](NC(=O)c4cccn4C)CCN3C2=O)c1 | 10µM*
COc1ccccc1C1CNC(=O)c2nc(CCN3CCC(C)CC3)[nH]c2C1 (stereo unspecified) | i
CN(C)c1ccc(CN2CCC3(CC2)NC(=O)c2ccccc2O3)cc1 | i
COc1cccc(CN2C(=O)C3(SCC(=O)N3c3cc(C)cc(C)c3)c3ccccc32)c1 (stereo unspecified) | i
O=C(c1csc(N2CCN(c3ccccc3)CC2)n1)N1CCN(C2CCCCC2)CC1 | i
O=C(Nc1ccccc1F)N1CC2CC(C1)[C@H]1CCCC(=O)N1C2 (stereo partly specified) | -6%
CC(C)CCNC(=O)N1CCN(C(=O)N2CC3CC(C2)[C@H]2CCCC(=O)N2C3)CC1 (stereo partly specified) | -12%
COc1cccc(C(=O)N2CCC(N3C[C@H](O)C[C@H]3C(=O)N3CCc4ccccc4C3)CC2)c1 | 1.4µM*
Cc1ccc(CNC(=O)CC2CCOCC2)cc1C | 34%
O=C1Nc2ccccc2CC12CCN2Cc1ccc(OC(F)(F)F)cc1 (stereo unspecified) | -20%
COc1ccc(C(=O)N2CCC(C(NC(=O)c3ccccc3C)C(=O)NCC(C)C)CC2)cc1 (stereo unspecified) | i
Cn1cccc1C(=O)NCC1Cn2cccc2C(=O)N1Cc1ccccc1 (stereo unspecified) | 7%
CN(C)C(=O)CN1CCCC(CO)(CC2CC2)C1 (stereo unspecified) | -20%
CC1CCCCN1C(=O)Cn1ccn2nc(-c3ccc(F)cc3)c(CO)c2c1=O (stereo unspecified) | i
COc1ccc(-c2cn(C)c(=O)n3cc(CN(C)C)nc23)cc1OC | -21%[44.1 µM]
O=C(C1CCCC1)N1CC2(CCNC2)OCc2ccccc21 (stereo unspecified) | -11%
CC(=O)N1CC2(CCN(Cc3cccc(C(N)=O)c3)CC2)Cc2ccccc21 | -17%
CC(=O)N1CCN(c2cc(-c3noc([C@@H]4CCCN4Cc4ccccc4C)n3)ccn2)CC1 | 13µM*
Clc1ccccc1Nc1cnc2ccc(N3CCOCC3)nn12 | -14%[44.1 µM]
CCC1(N2CCN(S(=O)(=O)c3cccc(C#N)c3)CC2)CCN(C(=O)C(C)C)C1 (stereo unspecified) | i
COc1ccc(CNC(=O)Cn2nc(C)c3sc(C(C)C)nc3c2=O)cc1 | i
CC(=O)C1=C(c2ccc(Br)cc2)N(C(C)=O)n2c(nnc2C2CCCCC2)S1 | 1.4µM*
